The text below walks through data of PubChem BioAssay (Tox21).

Assay [1] can be described thus: qHTS assay to identify aromatase inhibitors - cell viability counter screen (AID 743084).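 Also: cells stimulated with testosterone during compound exposure; nearly all actives have a fitted effect of over 55% in size.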 For orientation: Quantitative high-throughput screening tests each substance at several concentrations.
The target in assay [2] is Aryl hydrocarbon receptor (Homo sapiens) (UniProt P35869). In words: qHTS assay to identify small molecule that activate the aryl hydrocarbon receptor (AhR) signaling pathway (AID 743085).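 Also: HG2L7.5c1 human HepG2 liver cells with stably integrated DRE-driven firefly reporter; series mostly up to about 70 µM; nearly all actives have a fitted effect of over 15% in size.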 In a few lines:
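Cell line HG2L7.5c1 (human hepatoma, 20× DRE-luc). Plated, 5 h 37C, compound/DMSO added, 24 h 37C. CellTiter-Fluor 30 min 37C → fluorescence; then ONE-Glo 30 min RT → luminescence.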

Assay [3] in a line: qHTS assay to identify small molecule that activate the aryl hydrocarbon receptor (AhR) signaling pathway - cell viability counter screen (AID 743086).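 Also: HepG2 liver cells carrying the AhR DRE luciferase reporter; series mostly up to about 70 µM; nearly all actives have a fitted effect of over 45% in size.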 In a few lines:
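HepG2-AhR-luc (HG2L7.5c1) cells, 4000/well, treated 24 h at 37 C with compound; viability measured as CellTiter-Fluor fluorescence after 30 min in the same wells as the luciferase read.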

The target of assay [4] is Peroxisome proliferator-activated receptor gamma (Homo sapiens) (UniProt P37231). In words: qHTS assay to identify small molecule agonists of the peroxisome proliferator-activated receptor gamma (PPARg) signaling pathway (AID 743094; active = well fitted activation curve with a large enough effect in the signal ratio in the repeat runs, not every such curve was filed as active; the % refers to the signal ratio). In a few lines: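 Cell-based bla reporter, HEK293H background, PPARg-driven UAS. Pre-incubation 5 h, 37C, 5% CO2. Compound 17 h, 37C. Substrate 1 h RT; fluorescence.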
Sequence of Peroxisome proliferator-activated receptor gamma (Homo sapiens) (P37231 whole entry, looked up): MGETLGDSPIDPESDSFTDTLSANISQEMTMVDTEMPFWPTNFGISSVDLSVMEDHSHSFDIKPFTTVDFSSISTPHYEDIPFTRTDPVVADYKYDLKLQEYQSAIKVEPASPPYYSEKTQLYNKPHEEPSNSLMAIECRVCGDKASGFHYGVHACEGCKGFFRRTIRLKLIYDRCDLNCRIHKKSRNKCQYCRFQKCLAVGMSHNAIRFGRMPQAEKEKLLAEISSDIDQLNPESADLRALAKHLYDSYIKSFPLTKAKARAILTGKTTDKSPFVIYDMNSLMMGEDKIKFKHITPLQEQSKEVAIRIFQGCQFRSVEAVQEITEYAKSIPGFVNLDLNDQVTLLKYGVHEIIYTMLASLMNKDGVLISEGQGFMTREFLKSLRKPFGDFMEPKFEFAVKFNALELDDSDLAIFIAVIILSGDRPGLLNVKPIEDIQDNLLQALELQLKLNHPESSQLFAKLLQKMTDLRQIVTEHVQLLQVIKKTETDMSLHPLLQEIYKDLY

The nature of assay [5]: qHTS assay to identify small molecule antagonists of the peroxisome proliferator-activated receptor gamma (PPARg) signaling pathway - cell viability counter screen (AID 743194). Also: nearly all actives have a fitted effect of over 55% in size. A digest of the protocol: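 Cytotoxicity counter screen in PPARg-bla HEK293H cells, same wells as reporter assay. Compounds plus 50 nM rosiglitazone (final) for 17 h at 37 C, then viability read by CellTiter-Glo luminescence.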

Assay [6] can be described thus: qHTS assay for small molecule agonists of the antioxidant response element (ARE) signaling pathway (AID 743202; active = well fitted activation curve with a large enough effect in the signal ratio in the repeat runs, not every such curve was filed as active; the % refers to the signal ratio; also: potency is read from the fitted curve at half-maximal effect). In a few lines:
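HepG2 ARE-bla cells; 16 h treatment at 37 C; FRET-based beta-lactamase fluorescence read after 2 h substrate incubation at room temperature.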

The nature of assay [7]: qHTS assay for small molecule agonists of the antioxidant response element (ARE) signaling pathway - cell viability counter screen (AID 743203; calls by dose curve; also: nearly all actives have a fitted effect of over 55% in size). A digest of the protocol: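 Measured in the same wells as the beta-lactamase ARE reporter, this read-out is CellTiter-Glo luminescence from HepG2 ARE-bla cells given compounds for 16 hrs.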
Assay [8] is described as follows: qHTS assay for small molecule activators of the heat shock response signaling pathway - cell viability counter screen (AID 743209). Also: nearly all actives have a fitted effect of over 50% in size. A digest of the protocol: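 Same-well multiplex: after 2.5 h room-temperature incubation with LiveBLAzer B/G substrate and fluorescence reading, CellTiter-Glo reagent was added to HSE-bla HeLa cells that had received compound for 5 h at 37 C; luminescence read after 30 min.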

Assay [9] can be described thus: qHTS assay for small molecule activators of the heat shock response signaling pathway (AID 743210; active = well fitted activation curve with a large enough effect in the signal ratio in the repeat runs, with a control signal flat, not every such curve was filed as active; the % refers to the signal ratio;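 also: HeLa cells with beta-lactamase reporter driven by heat shock elements; series mostly up to about 63 µM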). A digest of the protocol:
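Following overnight attachment, HSE-bla HeLa cells received test compounds for 5 h at 37 C; beta-lactamase activity was then detected via FRET substrate fluorescence.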

A short description of assay [10]: qHTS assay to identify small molecule agonists of the peroxisome proliferator-activated receptor delta (PPARd) signaling pathway - cell viability counter screen (AID 743211). Also: nearly all actives have a fitted effect of over 55% in size. In a few lines: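 HEK293H PPARd-bla, 3000 cells/well; 5 h preincubation 37C/5% CO2; cpd in DMSO, 17 h 37C; B/G FRET substrate 2 h RT; CellTiter-Glo 30 min RT, luminescence.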
The target of assay [11] is Peroxisome proliferator-activated receptor delta (Homo sapiens) (UniProt Q03181). In words: qHTS assay to identify small molecule agonists of the peroxisome proliferator-activated receptor delta (PPARd) signaling pathway (AID 743212; calls by dose curve). In a few lines: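 Tox21 library screened in GeneBLAzer PPARd UAS-bla HEK293H cells. After compound treatment at 37 C, a FRET-based beta-lactamase substrate was applied for 2 h and fluorescence recorded.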
Sequence of Peroxisome proliferator-activated receptor delta (Homo sapiens) (Q03181 whole entry, looked up): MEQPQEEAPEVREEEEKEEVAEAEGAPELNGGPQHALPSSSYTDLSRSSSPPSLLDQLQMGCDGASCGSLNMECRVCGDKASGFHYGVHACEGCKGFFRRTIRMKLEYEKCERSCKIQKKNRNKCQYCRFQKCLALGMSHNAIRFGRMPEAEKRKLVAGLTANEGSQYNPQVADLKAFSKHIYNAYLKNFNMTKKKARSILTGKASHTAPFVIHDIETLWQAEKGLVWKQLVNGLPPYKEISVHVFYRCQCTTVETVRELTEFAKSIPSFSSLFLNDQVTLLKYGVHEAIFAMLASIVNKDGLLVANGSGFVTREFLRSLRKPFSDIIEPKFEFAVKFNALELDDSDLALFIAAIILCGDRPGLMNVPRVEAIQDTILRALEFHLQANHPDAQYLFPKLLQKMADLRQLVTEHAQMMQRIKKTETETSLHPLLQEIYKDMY

The nature of assay [12]: qHTS assay to identify small molecule antagonists of the peroxisome proliferator-activated receptor delta (PPARd) signaling pathway - cell viability counter screen (AID 743213). Also: nearly all actives have a fitted effect of over 50% in size. A digest of the protocol: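 PPARd-bla HEK293H cells (3000/well) got compound plus 300 nM L165041 agonist for 17 h at 37 C. Viability in the same wells came from CellTiter-Glo luminescence after 30 min at room temperature.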

For assay [13], the target named is Bile acid receptor (Homo sapiens) (UniProt Q96RI1). In words: qHTS assay to identify small molecule antagonists of the farnesoid-X-receptor (FXR) signaling pathway (AID 743217; active = well fitted inhibition curve with a large enough effect in the signal ratio in the repeat runs, not every such curve was filed as active; the % refers to the signal ratio). In a few lines: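 FRET fluorescence after 2 h room-temperature LiveBLAzer loading gives the readout. Prior step: FXR-bla HEK 293T cells, seeded and incubated 5 h, received test compounds plus 50 uM final CDCA for 16 h at 37 °C.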
Sequence of Bile acid receptor (Homo sapiens) (Q96RI1 whole entry, looked up): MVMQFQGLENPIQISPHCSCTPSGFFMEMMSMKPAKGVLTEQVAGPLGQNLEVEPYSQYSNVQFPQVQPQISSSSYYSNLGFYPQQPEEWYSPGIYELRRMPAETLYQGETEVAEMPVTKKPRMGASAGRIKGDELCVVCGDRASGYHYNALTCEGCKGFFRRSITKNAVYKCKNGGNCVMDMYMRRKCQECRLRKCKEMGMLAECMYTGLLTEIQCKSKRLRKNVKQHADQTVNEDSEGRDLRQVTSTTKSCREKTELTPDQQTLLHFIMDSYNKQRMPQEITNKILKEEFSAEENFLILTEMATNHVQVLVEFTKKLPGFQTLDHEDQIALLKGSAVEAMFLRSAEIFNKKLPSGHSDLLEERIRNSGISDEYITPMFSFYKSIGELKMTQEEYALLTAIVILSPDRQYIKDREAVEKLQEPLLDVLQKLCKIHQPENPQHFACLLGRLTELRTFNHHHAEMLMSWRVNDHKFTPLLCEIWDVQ

Assay [14] in a line: qHTS assay to identify small molecule agonists of the farnesoid-X-receptor (FXR) signaling pathway - cell viability counter screen (AID 743218). Also: nearly all actives have a fitted effect of over 45% in size. A digest of the protocol:
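Readout: CellTiter-Glo luminescence, 30 min RT, multiplexed after the FXR-bla FRET reading. HEK 293T FXR-UAS-bla cells received compound 5 h post-plating and were incubated 16 h at 37 C.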

Assay [15] has as its target Bile acid receptor (Homo sapiens) (UniProt Q96RI1). In words: qHTS assay to identify small molecule agonists of the farnesoid-X-receptor (FXR) signaling pathway (AID 743220; active = well fitted activation curve with a large enough effect in the signal ratio in the repeat runs, not every such curve was filed as active; the % refers to the signal ratio). A digest of the protocol: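 FXR-UAS-bla HEK 293T cells carrying a UAS-driven beta-lactamase reporter were plated for 5 h at 37C/5% CO2, then exposed to DMSO-dissolved Tox21 10K compounds for 16 h at 37C. A LiveBLAzer B/G FRET substrate was loaded for 2 h at room temperature before fluorescence reading.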

The nature of assay [16]: qHTS assay to identify small molecule antagonists of the farnesoid-X-receptor (FXR) signaling pathway - cell viability counter screen (AID 743221; active = well fitted cell-killing curve with a large enough effect in the repeat runs, not every such curve was filed as active; also: nearly all actives have a fitted effect of over 50% in size). In a few lines:
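Luminescence from CellTiter-Glo measures cytotoxicity in GeneBLAzer FXR-UAS-bla HEK 293T cells. Cells were exposed to compounds with 50 uM chenodeoxycholic acid (final) for 16 h at 37 C, in wells also used for the reporter readout.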

Assay [17] deals with Vitamin D3 receptor (Homo sapiens) (UniProt P11473). Nature of the assay: qHTS assay to identify small molecule agonists of the vitamin D receptor (VDR) signaling pathway (AID 743222; calls by dose curve). In a few lines: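 Following 4 h attachment at 37C, VDR-bla cells (2,000 per well) received DMSO-dissolved compounds or controls. After 16 h incubation, LiveBLAzer B/G FRET substrate was added and fluorescence read 2 h later at room temperature.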
Sequence of Vitamin D3 receptor (Homo sapiens) (P11473 whole entry, looked up): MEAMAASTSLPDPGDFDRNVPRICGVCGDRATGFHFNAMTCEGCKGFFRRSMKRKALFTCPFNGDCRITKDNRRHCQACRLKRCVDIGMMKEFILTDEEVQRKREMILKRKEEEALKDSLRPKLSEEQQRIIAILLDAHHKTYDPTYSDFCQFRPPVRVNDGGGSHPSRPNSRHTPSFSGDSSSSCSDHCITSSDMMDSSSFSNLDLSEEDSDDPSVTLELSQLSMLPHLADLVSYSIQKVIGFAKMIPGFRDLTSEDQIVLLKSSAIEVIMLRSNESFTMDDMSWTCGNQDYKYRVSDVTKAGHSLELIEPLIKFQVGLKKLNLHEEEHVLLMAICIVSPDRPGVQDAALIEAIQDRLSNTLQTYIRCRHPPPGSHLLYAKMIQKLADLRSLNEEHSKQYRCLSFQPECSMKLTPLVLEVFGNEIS

Assay [18] shares this target. Nature of the assay: qHTS assay to identify small molecule antagonists of the vitamin D receptor (VDR) signaling pathway (AID 743223; active = well fitted inhibition curve with a large enough effect in the signal ratio in the repeat runs, not every such curve was filed as active; the % refers to the signal ratio). In a few lines: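 Antagonist mode uses 1alpha,25-dihydroxyvitamin D3 at 3 nM final as stimulus. VDR-bla cells receive compounds in DMSO, incubate 16 h at 37C, then a beta-lactamase FRET substrate for 2 h at room temperature before fluorescence measurement.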

Assay [19] deals with Peroxisome proliferator-activated receptor delta (Homo sapiens) (UniProt Q03181). In words: qHTS assay to identify small molecule antagonists of the peroxisome proliferator-activated receptor delta (PPARd) signaling pathway (AID 743215; active = well fitted inhibition curve with a large enough effect in the signal ratio in the repeat runs, not every such curve was filed as active; the % refers to the signal ratio;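 also: cells stimulated with agonist L165041 at 300 nM final during compound exposure; series mostly up to about 62 µM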). In a few lines:
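Fluorescence from cleaved LiveBLAzer B/G FRET substrate (2 h, room temperature) reports PPARd-driven beta-lactamase in HEK293H UAS-bla cells. Cells had been treated 17 h at 37 C with compound plus 300 nM final L165041.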

Records with an inconclusive call do not appear. More than one record can exist for a structure, and the calls need not agree. Activity calls are given as the source filed them. Unless noted, calls follow the shape of the dose curve; as a rule, active = well fitted curve in the direction sought with a large enough effect in the repeat runs; inconclusive = weak or mixed curves; inactive = no such curve, though single readings can be large; an effect the other way counts as inactive or inconclusive.

Sequence of Aryl hydrocarbon receptor (Homo sapiens) (P35869 whole entry, looked up): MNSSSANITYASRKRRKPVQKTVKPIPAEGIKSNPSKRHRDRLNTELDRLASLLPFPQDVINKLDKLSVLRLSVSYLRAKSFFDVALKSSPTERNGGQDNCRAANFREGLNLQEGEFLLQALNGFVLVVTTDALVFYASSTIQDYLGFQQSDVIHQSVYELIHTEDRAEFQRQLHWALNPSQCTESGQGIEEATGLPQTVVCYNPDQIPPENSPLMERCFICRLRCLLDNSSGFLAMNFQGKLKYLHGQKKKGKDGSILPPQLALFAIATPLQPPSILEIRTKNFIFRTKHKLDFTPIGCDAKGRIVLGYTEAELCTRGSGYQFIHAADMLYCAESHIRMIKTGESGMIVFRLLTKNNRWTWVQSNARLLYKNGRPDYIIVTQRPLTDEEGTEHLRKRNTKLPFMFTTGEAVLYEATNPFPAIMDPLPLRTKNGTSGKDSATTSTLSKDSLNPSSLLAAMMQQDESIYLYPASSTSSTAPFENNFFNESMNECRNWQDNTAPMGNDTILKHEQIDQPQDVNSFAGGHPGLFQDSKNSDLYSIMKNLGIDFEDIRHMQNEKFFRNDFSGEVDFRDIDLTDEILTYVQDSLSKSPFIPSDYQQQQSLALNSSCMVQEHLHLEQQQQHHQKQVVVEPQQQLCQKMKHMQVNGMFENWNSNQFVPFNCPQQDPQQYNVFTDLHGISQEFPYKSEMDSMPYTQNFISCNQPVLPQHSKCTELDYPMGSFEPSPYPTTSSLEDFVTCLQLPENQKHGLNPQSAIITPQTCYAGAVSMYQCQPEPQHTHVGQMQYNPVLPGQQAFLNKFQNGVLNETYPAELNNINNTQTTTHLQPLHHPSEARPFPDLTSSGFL

For `CC(C)(C)c1cc(Cc2cc(C(C)(C)C)c(O)c(C(C)(C)C)c2)cc(C(C)(C)C)c1O`, the Potency result in assay [1], in [2], in assay [3], in assay [6], in assay [7] and in [11] was “inactive” in each case. Moreover, the result in [4], in assay [5], in [8], in assay [9], in [10] and in assay [12] was inactive. For the same compound, the result in assay [13], in assay [14], in assay [15], in assay [16], in assay [17] and in assay [18] was inactive.
`CC1(C)S[C@@H]2[C@H](NC(=O)COc3ccccc3)C(=O)N2[C@H]1C(=O)O`: the Potency result in [1], in assay [2], in assay [3], in assay [6], in assay [7] and in assay [11] was “inactive” each time. In addition, the outcome in assay [4], in [5], in [8], in [9], in assay [10] and in [12] was inactive. Moreover, the result in assay [19], in assay [14], in assay [16] and in [17] was inactive.
With `CC(CCl)OP(=O)(OC(C)CCl)OC(C)CCl` (centres undefined), the Potency entry in assay [1], in assay [2], in assay [3], in assay [6], in assay [7] and in [11] was “inactive” throughout. The call in assay [4], in assay [5], in [8], in assay [9], in assay [10] and in assay [12] was inactive. Besides, the compound was classed as inactive in assay [19], in assay [13], in assay [14], in assay [15], in assay [16] and in [17]. The result in [18] was inactive.
`C=CCCCCCCCCC(=O)O`: the Potency result in assay [1], in assay [2], in [3], in assay [6] and in assay [7] was “inactive” throughout. In addition, the result in assay [4], in assay [5], in [8], in assay [9], in assay [10] and in [12] was inactive. Also, the result in assay [16], in assay [17] and in [18] was inactive.
Consider `C[C@]12CCC(=O)C=C1CC[C@@H]1[C@@H]2[C@@H](O)C[C@@]2(C)[C@H]1CC[C@]2(O)C(=O)CO`, for which the Potency result in assay [1], in [2], in assay [3], in assay [6], in assay [7] and in assay [11] was “inactive” throughout. The call in assay [4], in [5], in assay [8], in assay [9], in assay [10] and in [12] was inactive. For the same compound, the outcome in assay [19], in assay [14], in [16], in assay [17] and in assay [18] was inactive.
`CCOCCOCCOCCO`: the Potency entry in assay [1], in assay [2], in [3], in assay [6] and in assay [7] was “inactive” each time. Besides, the result in [4], in [5], in [8], in assay [9], in [10] and in assay [12] was inactive. Also, the call in assay [13], in assay [15], in assay [16], in assay [17] and in assay [18] was inactive.
As for `CNC(=S)N(C)C`, the Potency result in assay [1], in assay [2], in assay [3], in [6] and in assay [7] was “inactive” in each case. For the same compound, the result in assay [4], in [5], in assay [8], in assay [9], in assay [10] and in assay [12] was inactive. Also, the outcome in assay [16], in assay [17] and in [18] was inactive.
As to `O=c1[nH]cnc2[nH]ncc12`, the Potency result in assay [1], in [2], in assay [3], in assay [6], in [7] and in [11] was “inactive” throughout. The result in assay [4], in assay [5], in [8], in assay [9], in assay [12] and in assay [16] was inactive. Besides, the compound was classed as inactive in assay [17] and in [18].
With `O=C(O)c1ccc(S(=O)(=O)N(Cl)Cl)cc1`, the Potency entry in [1], in assay [2], in assay [3] and in [7] was “inactive” each time. Also, the result in assay [4], in assay [5], in [8], in [9], in [12] and in assay [13] was inactive. In addition, the call in assay [14], in assay [15], in [16], in assay [17] and in assay [18] was inactive. Moreover, in assay [6], the Potency is 27.5 µM (active) and inactive.
